Measurements: PubChem BioAssay (NCI)
About 79,000 compounds went through this panel and 15% of them were active in at least one assay; those are over-represented in the sample as a whole. Active and inactive are the calls of the source. No stated cut-off is given here; in the data, active means growth inhibition above about 70%; inactive means the rest.

Tests used:
[1] = NCI Yeast Anticancer Drug Screen. Data for the sgs1 mgt1 strain (AID 161);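 further: 0% = growth of cultures given vehicle only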; details: S. cerevisiae sgs1 mgt1 strain, hits give high values
Outline: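 Read-out: growth inhibition vs vehicle controls. Cells: mutant yeast strain deficient in DNA damage repair.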

[2] = NCI Yeast Anticancer Drug Screen. Data for the CLN2oe strain (AID 163);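 further: 0% = growth of vehicle-only control cultures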; details: S. cerevisiae CLN2oe strain, hits give high values
Outline: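 Strain altered in cell-cycle control, incubated with compound; growth compared to solvent-treated controls.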

[3] = NCI Yeast Anticancer Drug Screen. Data for the cln2 rad14 strain (AID 165);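 further: 0% = growth equal to vehicle treated cultures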; details: S. cerevisiae cln2 rad14 strain, hits give high values
Outline: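 The screen exposed genetically defined yeast (cln2 rad14) to test compounds and scored growth inhibition relative to vehicle-treated controls.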

[4] = NCI Yeast Anticancer Drug Screen. Data for the bub3 strain (AID 167); details: S. cerevisiae bub3 mutant strain, hits give high values
Outline: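 Mutant yeast screening strain plus compound; vehicle-treated cultures serve as the 0% inhibition reference.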

[5] = NCI Yeast Anticancer Drug Screen. Data for the wt2 strain (AID 169); details: S. cerevisiae wt2 strain growth inhibition, hits give high values
Outline: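 Steps: yeast strain treated with compound; growth recorded; inhibition calculated relative to cultures given vehicle alone.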

[6] = NCI Yeast Anticancer Drug Screen. Data for the mlh1 strain (AID 171);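 further: 0% = growth of vehicle-treated control cultures of the same strain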; details: S. cerevisiae mlh1 strain growth inhibition, hits give high values
Outline: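 Yeast screen: mutant strain plus compound, growth scored against vehicle control wells.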

[7] = NCI Yeast Anticancer Drug Screen. Data for the mlh1 rad18 strain (AID 175); details: S. cerevisiae mlh1 rad18 strain growth inhibition, hits give high values
Outline: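 Compound-treated yeast growth, normalised to vehicle controls. Strain bears defined DNA repair mutations.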

[8] = NCI Yeast Anticancer Drug Screen. Data for the rad18 strain (AID 177); details: S. cerevisiae rad18 mutant growth inhibition, hits give high values
Outline: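 Inhibition values reflect reduced yeast growth compared with vehicle-treated controls, using a strain engineered with a DNA damage repair defect.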

[9] = NCI Yeast Anticancer Drug Screen. Data for the wt1 strain (AID 149);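 further: 0% = growth of vehicle-treated wt1 cultures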; details: S. cerevisiae wt1 strain (SPY 50644) growth inhibition, hits give high values
Outline: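 Each compound is tested on wt1 yeast and the loss of growth versus vehicle gives the inhibition value.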

[10] = NCI Yeast Anticancer Drug Screen. Data for the rad50EPP+ strain (AID 151);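 further: 0% = growth of vehicle-treated control cultures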; details: S. cerevisiae rad50 mutant strain, hits give high values
Outline: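 Strain rad50EPP+; compound exposure; % growth inhibition vs vehicle.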

[11] = NCI Yeast Anticancer Drug Screen. Data for the mgt1 strain (AID 153); details: S. cerevisiae mgt1 mutant growth inhibition, hits give high values
Outline: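 Read-out: yeast growth inhibition vs vehicle control. Strain mgt1, drawn from a panel altered in DNA damage repair or cell cycle control.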

[12] = NCI Yeast Anticancer Drug Screen. Data for the rad50 strain (AID 155);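 further: 0% = growth of vehicle-only cultures of the same strain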; details: S. cerevisiae rad50 strain growth inhibition, hits give high values
Outline: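 Vehicle-treated cultures provide the reference for the growth inhibition reported for compound-exposed, repair-deficient yeast.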

[13] = NCI Yeast Anticancer Drug Screen. Data for the mec2-1 strain (AID 157); details: S. cerevisiae mec2-1 strain, hits give high values
Outline: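 Cells of the genetically defined mec2-1 yeast strain are incubated with test compound. Inhibition of growth is calculated against vehicle-treated controls.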

[14] = NCI Yeast Anticancer Drug Screen. Data for the rad14 strain (AID 159);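 further: 0% = growth of vehicle-treated control cultures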; details: S. cerevisiae rad14 strain growth inhibition, hits give high values
Outline: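 Inhibition of growth is reported for a repair-deficient yeast mutant following compound treatment, calculated relative to cultures that received vehicle.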

[15] = NCI Yeast Anticancer Drug Screen. Data for the sgs1 strain (AID 173);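 further: 0% = growth of vehicle-only control cultures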; details: S. cerevisiae sgs1 mutant, hits give high values
Outline: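 Inhibition of yeast growth served as the measure. The mutant strain was treated with each compound, and growth was normalised to cultures receiving vehicle alone.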

[16] = at 5.0 µM (retest, dose inferred, filed as 0.5)
[17] = at 50.0 µM (retest, dose inferred, filed as 5.0)

Measured: growth inhibition

CCCCOP(=O)(CCCP(=O)(OCCCC)OCCCC)OCCCC
inactive: [1]; at 50.0 µM -2.15% | [2]; at 1.2 µM 1% | [2]; at 3.7 µM -3% | [2]; at 11.0 µM 7% | [2]; at 33.0 µM 29% | [3]; [16] 7% | [3]; [17] 38% | [3]; at 50.0 µM 1.1% | [4]; at 1.2 µM -5% | [4]; at 3.7 µM -3% | [4]; [16] 0% | [4]; at 11.0 µM -2% | [4]; at 33.0 µM 1% | [4]; [17] 4% | [4]; at 50.0 µM 19.2% | [5]; at 1.2 µM -2% | [5]; at 3.7 µM -5% | [5]; at 11.0 µM -4% | [5]; at 33.0 µM 0% | [6]; at 1.2 µM -5% | [6]; at 3.7 µM -2% | [6]; at 11.0 µM 1% | [6]; at 33.0 µM 8% | [7]; [16] -2% | [7]; [17] 17% | [7]; at 50.0 µM 42.2% | [8]; at 1.2 µM -7% | [8]; at 3.7 µM 0% | [8]; at 11.0 µM 5% | [8]; at 33.0 µM 8%
active: [2]; at 100.0 µM 81% | [4]; at 100.0 µM 79% | [5]; at 100.0 µM 96% | [6]; at 100.0 µM 91% | [8]; at 100.0 µM 95%

CN(C)CCCCN1c2ccccc2Sc2ccc(N=[N+]=[N-])cc21
inactive: [9]; at 1.2 µM 23% | [9]; at 3.7 µM 36% | [9]; at 11.0 µM 36% | [9]; at 33.0 µM 47% | [10]; at 1.2 µM 24% | [10]; at 3.7 µM 20% | [10]; at 11.0 µM 23% | [10]; at 33.0 µM 23% | [11]; at 1.2 µM 19% | [11]; at 3.7 µM 20% | [11]; at 11.0 µM 31% | [11]; at 33.0 µM 51% | [12]; at 1.2 µM 6% | [12]; at 3.7 µM 20% | [12]; at 11.0 µM 15% | [12]; at 33.0 µM 47% | [13]; at 1.2 µM 33% | [13]; at 3.7 µM 31% | [13]; [16] 33% | [13]; at 11.0 µM 36% | [13]; at 33.0 µM 42% | [14]; at 1.2 µM 0% | [14]; at 3.7 µM 8% | [14]; at 11.0 µM 19% | [14]; at 33.0 µM 55% | [1]; [16] -16% | [2]; at 1.2 µM 19% | [2]; at 3.7 µM 18% | [2]; at 11.0 µM 24% | [2]; at 33.0 µM 39% | [3]; [16] 8% | [4]; at 1.2 µM -8% | [4]; at 3.7 µM -10% | [4]; [16] 4% | [4]; at 11.0 µM -14% | [4]; at 33.0 µM 14% | [5]; at 1.2 µM -8% | [5]; at 3.7 µM -15% | [5]; at 11.0 µM -14% | [5]; at 33.0 µM 46% | [6]; at 1.2 µM 32% | [6]; at 3.7 µM 31% | [6]; at 11.0 µM 35% | [6]; at 33.0 µM 57% | [7]; [16] 23% | [8]; at 1.2 µM 10% | [8]; at 3.7 µM 14% | [8]; at 11.0 µM 24% | [8]; at 33.0 µM 57%
active: [9]; at 100.0 µM 99% | [10]; at 100.0 µM 80% | [11]; at 100.0 µM 99% | [12]; [16] 91% | [12]; [17] 99% | [12]; at 50.0 µM 84.2% | [12]; at 100.0 µM 98% | [13]; [17] 99% | [13]; at 50.0 µM 79.2% | [13]; at 100.0 µM 99% | [14]; at 100.0 µM 99% | [1]; [17] 99% | [1]; at 50.0 µM 90.5% | [2]; at 100.0 µM 98% | [3]; [17] 99% | [3]; at 50.0 µM 89.5% | [4]; [17] 98% | [4]; at 50.0 µM 72% | [4]; at 100.0 µM 98% | [5]; at 100.0 µM 99% | [6]; at 100.0 µM 99% | [7]; [17] 99% | [7]; at 50.0 µM 91.5% | [8]; at 100.0 µM 99%

CCOC(=O)/C(=C\c1ccc(C#N)cc1)C(C)=O
inactive: [9]; at 1.2 µM -15% | [9]; at 3.7 µM 6% | [9]; at 11.0 µM 9% | [10]; at 1.2 µM -8% | [10]; at 3.7 µM 24% | [10]; at 11.0 µM 40% | [11]; at 1.2 µM -23% | [11]; at 3.7 µM -4% | [11]; at 11.0 µM 38% | [12]; at 1.2 µM -9% | [12]; at 3.7 µM 7% | [12]; [16] 36% | [12]; at 11.0 µM 31% | [13]; at 1.2 µM -36% | [13]; at 3.7 µM -27% | [13]; [16] -11% | [13]; at 11.0 µM 13% | [14]; at 1.2 µM -4% | [14]; at 3.7 µM 1% | [14]; at 11.0 µM 15% | [1]; [16] 25% | [2]; at 1.2 µM -20% | [2]; at 3.7 µM -27% | [2]; at 11.0 µM 3% | [3]; [16] 13% | [3]; at 50.0 µM 38.2% | [4]; at 1.2 µM 1% | [4]; at 3.7 µM 3% | [4]; [16] 29% | [4]; at 11.0 µM 58% | [5]; at 1.2 µM -37% | [5]; at 3.7 µM -18% | [5]; at 11.0 µM 18% | [6]; at 1.2 µM 0% | [6]; at 3.7 µM 26% | [6]; at 11.0 µM 69% | [15]; at 1.2 µM -18% | [15]; at 3.7 µM -6% | [15]; at 11.0 µM 25% | [7]; [16] -9% | [8]; at 1.2 µM -30% | [8]; at 3.7 µM 7% | [8]; at 11.0 µM 23%
active: [9]; at 33.0 µM 84% | [9]; at 100.0 µM 98% | [10]; at 33.0 µM 84% | [10]; at 100.0 µM 98% | [11]; at 33.0 µM 95% | [11]; at 100.0 µM 99% | [12]; at 33.0 µM 91% | [12]; [17] 94% | [12]; at 50.0 µM 88.8% | [12]; at 100.0 µM 99% | [13]; at 33.0 µM 92% | [13]; [17] 98% | [13]; at 50.0 µM 81.3% | [13]; at 100.0 µM 98% | [14]; at 33.0 µM 95% | [14]; at 100.0 µM 99% | [1]; [17] 94% | [1]; at 50.0 µM 92% | [2]; at 33.0 µM 87% | [2]; at 100.0 µM 99% | [3]; [17] 94% | [4]; at 33.0 µM 98% | [4]; [17] 99% | [4]; at 50.0 µM 81.2% | [4]; at 100.0 µM 99% | [5]; at 33.0 µM 93% | [5]; at 100.0 µM 99% | [6]; at 33.0 µM 98% | [6]; at 100.0 µM 98% | [15]; at 33.0 µM 93% | [15]; at 100.0 µM 98% | [7]; [17] 97% | [7]; at 50.0 µM 90% | [8]; at 33.0 µM 88% | [8]; at 100.0 µM 98%
